We go through 10 molecules from PubChem BioAssay (NCI).

Test systems include RPMI-8226 leukemia; OVCAR-8 ovarian; OVCAR-4 ovarian; SK-OV-3 ovarian; IGROV1 ovarian; OVCAR-3 ovarian; HS 578T breast; NCI/ADR-RES ovarian.
Holding throughout (assay): NCI-60 one-dose screen, 48 h (100 = growth as untreated, 0 = no growth, -100 = all killed)
A further test relates to SR leukemia. To be noted: 10 µM unless noted.
A further test has as its system OVCAR-5 ovarian. To be noted: 10 µM unless noted.

Several values for one entry are separate records, joined by “and”; a condition that tells them apart may be missing. Equal values may be shown once. About 83,000 compounds went through this panel and 20% of them were active in at least one assay; those are over-represented in the sample as a whole.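 The test compound was applied at a single concentration to cells in 96-well plates for 48 hours, and percent growth was recorded.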 Activity calls are given as the source filed them. How the source made its calls: active means growth percent below 10; inactive means the rest.

`Nc1nc(N)c2nc(CNc3ccc(C(=O)NC(CCC(=O)O)C(=O)O)cc3)cnc2n1` (configuration not stated): the growth was 15.1% (inactive) and 40.2% (inactive) with SR leukemia; 60.7% (inactive) and 55% (inactive) in the test on RPMI-8226 leukemia (10 µM unless noted); 31.7% (inactive) and 34.9% (inactive) with OVCAR-8 ovarian (10 µM unless noted); 31.9% (inactive) with OVCAR-5 ovarian; 58.8% (inactive) and 49.1% (inactive) in the test on OVCAR-4 ovarian (10 µM unless noted); 53.9% (inactive) and 44.2% (inactive) with SK-OV-3 ovarian (10 µM unless noted). Also, the growth in the test on IGROV1 ovarian (10 µM unless noted) was 36.9% (inactive) and 34.9% (inactive); in the test on OVCAR-3 ovarian (10 µM unless noted) it was 37.6% (inactive) and 39.8% (inactive); in the test with HS 578T breast (10 µM unless noted), 90.5% (inactive); in the test with NCI/ADR-RES ovarian (10 µM unless noted), 25.8% (inactive) and 20.3% (inactive).
With `CC(=O)C(=Cc1ccc(C=C(C(C)=O)C(C)=O)cc1)C(C)=O`, the growth in the test with SR leukemia is 6.26% (active); in the test with RPMI-8226 leukemia (10 µM unless noted), 2.05% (active); in the test on OVCAR-8 ovarian (10 µM unless noted) it was 2.83% (active); in the test on OVCAR-5 ovarian it was 27.1% (inactive); in the test on OVCAR-4 ovarian (10 µM unless noted) it was 30.4% (inactive); in the test on SK-OV-3 ovarian (10 µM unless noted) it was 93.9% (inactive). The growth is 48.6% (inactive) in the test on IGROV1 ovarian (10 µM unless noted), -16.2% (active) with OVCAR-3 ovarian (10 µM unless noted), 64.7% (inactive) in the test with HS 578T breast (10 µM unless noted) and 7.49% (active) in the test with NCI/ADR-RES ovarian (10 µM unless noted).
Regarding `N#Cc1ccc([N+](=O)[O-])o1`, the growth with SR leukemia is 104% (inactive); in the test with RPMI-8226 leukemia (10 µM unless noted), 107% (inactive); in the test with OVCAR-8 ovarian (10 µM unless noted) it was 89.9% (inactive); in the test with OVCAR-5 ovarian, 107% (inactive); with OVCAR-4 ovarian (10 µM unless noted) it was 107% (inactive); in the test with SK-OV-3 ovarian (10 µM unless noted), 96.4% (inactive). The growth with IGROV1 ovarian (10 µM unless noted) was 109% (inactive); in the test on OVCAR-3 ovarian (10 µM unless noted), 118% (inactive); with HS 578T breast (10 µM unless noted) it was 100% (inactive); with NCI/ADR-RES ovarian (10 µM unless noted), 114% (inactive).
Consider `C1=C(c2ccccc2)C(c2ccc(OCCN3CCCCC3)cc2)Oc2ccccc21` (configuration not stated), for which the growth in the test with SR leukemia is -0.379% (active); with RPMI-8226 leukemia (10 µM unless noted), 15.5% (inactive); in the test on OVCAR-8 ovarian (10 µM unless noted), 77% (inactive); in the test with OVCAR-5 ovarian, 72.4% (inactive); in the test with OVCAR-4 ovarian (10 µM unless noted), 64% (inactive); in the test with SK-OV-3 ovarian (10 µM unless noted) it was 74% (inactive). The growth with IGROV1 ovarian (10 µM unless noted) was 44.2% (inactive); in the test on OVCAR-3 ovarian (10 µM unless noted), 65.6% (inactive); with HS 578T breast (10 µM unless noted) it was 75.6% (inactive); in the test with NCI/ADR-RES ovarian (10 µM unless noted), 68.4% (inactive).
As for `O=C(O)c1c(Cl)c(Cl)c(Cl)c(Cl)c1-c1c2cc(I)c(=O)c(I)c-2oc2c(I)c(O)c(I)cc12`, the growth was 97.9% (inactive) in the test on SR leukemia; 114% (inactive) and 90.6% (inactive) and 31.5% (inactive) in the test with RPMI-8226 leukemia (10 µM); 24.3% (inactive) in the test on RPMI-8226 leukemia (100 µM); 107% (inactive) and 105% (inactive) and 91.4% (inactive) with OVCAR-8 ovarian (10 µM); -13.2% (active) in the test with OVCAR-8 ovarian (100 µM); 104% (inactive) and 110% (inactive) and 72.9% (inactive) in the test with OVCAR-4 ovarian (10 µM). For the same molecule, the growth with OVCAR-4 ovarian (100 µM) is 53.2% (inactive); in the test with SK-OV-3 ovarian (10 µM), 101% (inactive) and 92.4% (inactive) and 93.1% (inactive); in the test on SK-OV-3 ovarian (100 µM), -73.9% (active); in the test with IGROV1 ovarian (10 µM), 105% (inactive) and 80.5% (inactive) and -7.13% (active); in the test with IGROV1 ovarian (100 µM), 5.19% (active); in the test on OVCAR-3 ovarian (10 µM), 97.1% (inactive) and 72% (inactive) and 111% (inactive). Moreover, the growth in the test with OVCAR-3 ovarian (100 µM) was -26.1% (active); in the test with HS 578T breast (10 µM) it was 107% (inactive) and 93.5% (inactive); with HS 578T breast (100 µM), 27.5% (inactive); in the test on NCI/ADR-RES ovarian (10 µM) it was 103% (inactive) and 98% (inactive) and 109% (inactive); with NCI/ADR-RES ovarian (100 µM), 10.7% (inactive).
Take `CCC1OC(OC)C=CC1=O` (configuration not stated): the growth with SR leukemia is 81.5% (inactive); in the test with RPMI-8226 leukemia (10 µM unless noted) it was 110% (inactive); in the test with OVCAR-8 ovarian (10 µM unless noted), 117% (inactive); in the test on OVCAR-5 ovarian, 123% (inactive); in the test on OVCAR-4 ovarian (10 µM unless noted), 103% (inactive); in the test on SK-OV-3 ovarian (10 µM unless noted), 102% (inactive). The growth is 137% (inactive) with IGROV1 ovarian (10 µM unless noted), 95.4% (inactive) in the test with OVCAR-3 ovarian (10 µM unless noted), 96.9% (inactive) in the test on HS 578T breast (10 µM unless noted) and 111% (inactive) in the test on NCI/ADR-RES ovarian (10 µM unless noted).
Regarding `N[C@H](C(=O)O)[C@@H]1CC(Cl)=NO1`, the growth in the test with SR leukemia was 21.2% [20 µM] (inactive); with RPMI-8226 leukemia (10 µM unless noted), 28.9% [20 µM] (inactive); in the test with OVCAR-8 ovarian (10 µM unless noted), 30.3% [20 µM] (inactive); in the test with OVCAR-5 ovarian, 28.4% [20 µM] (inactive); in the test with OVCAR-4 ovarian (10 µM unless noted) it was 48.1% [20 µM] (inactive); in the test on SK-OV-3 ovarian (10 µM unless noted), 34.1% [20 µM] (inactive). For the same molecule, the growth in the test on IGROV1 ovarian (10 µM unless noted) is 10.8% [20 µM] (inactive); in the test with OVCAR-3 ovarian (10 µM unless noted), 32.4% [20 µM] (inactive); in the test with HS 578T breast (10 µM unless noted) it was 27.2% [20 µM] (inactive); with NCI/ADR-RES ovarian (10 µM unless noted), 28.4% [20 µM] (inactive).
Regarding `NC(=O)/C=C/C(=O)c1c(Cl)cccc1Cl`, the growth in the test on SR leukemia is -42% (active); in the test on RPMI-8226 leukemia (10 µM unless noted), -34.7% (active); with OVCAR-8 ovarian (10 µM unless noted), -67.4% (active); in the test with OVCAR-5 ovarian, -99.6% (active); with OVCAR-4 ovarian (10 µM unless noted), -67.4% (active); in the test on SK-OV-3 ovarian (10 µM unless noted), 59% (inactive). The growth was -57.5% (active) with IGROV1 ovarian (10 µM unless noted), -81.3% (active) with OVCAR-3 ovarian (10 µM unless noted), -7.11% (active) in the test on HS 578T breast (10 µM unless noted) and -59.4% (active) with NCI/ADR-RES ovarian (10 µM unless noted).
In the case of `CCCCCCCCCCCCCCCCCCOP(=O)([O-])OC1CC[N+](C)(C)CC1`, the growth was 3.18% (active) and -3.35% (active) in the test with SR leukemia; 6.44% (active) and -36.6% (active) in the test with RPMI-8226 leukemia (10 µM unless noted); 49.6% (inactive) in the test with OVCAR-8 ovarian (10 µM unless noted); -24.1% (active) and -61.2% (active) in the test with OVCAR-5 ovarian; 65.2% (inactive) in the test with OVCAR-4 ovarian (10 µM unless noted); 35.9% (inactive) and 48.2% (inactive) in the test with SK-OV-3 ovarian (10 µM unless noted). Besides, the growth in the test with IGROV1 ovarian (10 µM unless noted) is -61.7% (active); with OVCAR-3 ovarian (10 µM unless noted), 65.9% (inactive) and 14% (inactive); in the test with HS 578T breast (10 µM unless noted), 11.8% (inactive); in the test with NCI/ADR-RES ovarian (10 µM unless noted), 73.5% (inactive) and 54.9% (inactive).
Turning to `COc1cc(/C=C(/C)C[N+](=O)[O-])ccc1O`, the growth is 34% (inactive) in the test on SR leukemia; 64.3% (inactive) in the test on RPMI-8226 leukemia (10 µM unless noted); 94.7% (inactive) with OVCAR-8 ovarian (10 µM unless noted); 110% (inactive) in the test with OVCAR-5 ovarian; 104% (inactive) in the test on OVCAR-4 ovarian (10 µM unless noted); 103% (inactive) in the test with SK-OV-3 ovarian (10 µM unless noted). Besides, the growth in the test with IGROV1 ovarian (10 µM unless noted) is 44.1% (inactive); in the test on OVCAR-3 ovarian (10 µM unless noted), 85.4% (inactive); in the test with HS 578T breast (10 µM unless noted), 98.7% (inactive); in the test with NCI/ADR-RES ovarian (10 µM unless noted) it was 102% (inactive).
